Source: PubChem BioAssay (NCATS)
Inconclusive results are not listed. Activity calls are given as the source filed them. Calls come from the whole dose curve; as a rule, active = well fitted cell-killing curve with a large enough effect; inconclusive = small, poorly fitted or top-dose-only effect, or effect the other way; inactive = no such curve, though single readings can be large or run the other way.

assay: qHTS assay to identify small molecule inhibitors of chordoma cells - UCH-1 (AID 1259355); conditions: UCH-1 chordoma viability, CellTiter-Glo, 48 h, combination, with auranofin plus four topoisomerase inhibitors; series mostly up to 46.1 µM; activity, negative = inhibition: at the top concentration; note: nearly all actives have a fitted effect of over 55% in size
Summary of the method: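 A 48hr growth-inhibition format: each drug tested at 15 concentrations together with added auranofin, camptothecin, doxorubicin, rubitecan and topotecan, with cell viability quantified as CellTiter-Glo luminescence.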
% is set by controls: 0 for no effect and ±100 for the full control effect.

With `CC(C)C1=CC2=CC[C@@H]3[C@](C)(CCC[C@@]3(C)C(=O)O)[C@H]2CC1` as the compound, how does the “activity, negative = inhibition” value read?
Its value is -15.2% (inactive).

For `CCCCCCCCCCCCCCCC(=O)OC[C@H](COP(=O)([O-])OCC[N+](C)(C)C)OC(=O)CCCCCCCCCCCCCCC`, which “activity, negative = inhibition” value is on record?
The value was -8.35% (inactive).

With `Cc1cccc(C)c1Nc1ncccc1C(=O)O` as the compound, how does the “activity, negative = inhibition” value read?
Its value is -11.5% (inactive).

Which “activity, negative = inhibition” value does the source give for `CC1(C)S[C@@H]2[C@H](N3C(=O)C(c4ccccc4)NC3(C)C)C(=O)N2[C@H]1C(=O)O` (stereo partly drawn) here?
Its value is -10.7% (inactive).

With `N=C(N)n1cccn1` as the compound, how does the “activity, negative = inhibition” value read?
Its value is -12.3% (inactive).

With `C[C@@H]1O[C@@H](OC[C@H]2O[C@@H](Oc3c(-c4ccc(OCCO)c(OCCO)c4)oc4cc(OCCO)cc(O)c4c3=O)[C@H](O)[C@@H](O)[C@@H]2O)[C@H](O)[C@H](O)[C@H]1O` as the compound, how does the “activity, negative = inhibition” value read?
The value was -3.46% (inactive).

For `CCCCC/C=C\CCC(=O)N[C@H]1[C@H](Oc2c3cc4cc2Oc2ccc(cc2Cl)[C@@H](O[C@@H]2O[C@H](CO)[C@@H](O)[C@H](O)[C@H]2NC(C)=O)[C@@H]2NC(=O)[C@H](NC(=O)[C@@H]4NC(=O)[C@H]4NC(=O)[C@@H](Cc5ccc(c(Cl)c5)O3)NC(=O)[C@H](N)c3ccc(O)c(c3)Oc3cc(O)cc4c3)c3ccc(O)c(c3)-c3c(O[C@H]4O[C@H](CO)[C@@H](O)[C@H](O)[C@@H]4O)cc(O)cc3[C@@H](C(=O)O)NC2=O)O[C@H](CO)[C@@H](O)[C@@H]1O`, which “activity, negative = inhibition” value is on record?
Its value is -6.81% [at 20.6 µM] (inactive).

With `CC(C)CN(C[C@@H](OP(=O)(O)O)[C@H](Cc1ccccc1)NC(=O)O[C@H]1CCOC1)S(=O)(=O)c1ccc(N)cc1` as the compound, how does the “activity, negative = inhibition” value read?
Its value is -19.4% (inactive).

For `COc1ccc(/C=C/C(=O)OCCC(C)C)cc1`, which “activity, negative = inhibition” value is on record?
The value was 1.53% (inactive).

For `O=[N+]([O-])c1c(Cl)cccc1-c1c[nH]cc1Cl`, which “activity, negative = inhibition” value is on record?
The value was -12.8% (inactive).

Which “activity, negative = inhibition” value does the source give for `Cc1ncc(COP(=O)(O)O)c(CN)c1O` here?
Its value is -0.589% (inactive).

For `FC(F)(F)COCC(F)(F)F`, which “activity, negative = inhibition” value is on record?
The value was -9.49% (inactive).

Which “activity, negative = inhibition” value does the source give for `N=C(N)c1ccc(/C=C/c2ccc(C(=N)N)cc2O)cc1` here?
The value was -26.7% (inactive).
